According to PubChem BioAssay (NCATS):
Records with an inconclusive call do not appear. Entries that show only a call come without a potency. Activity calls are given as the source filed them. Calls follow the shape of the dose curve; as a rule, active = well fitted curve in the direction sought with a large enough effect; inconclusive = small, poorly fitted or top-dose-only effect, or another doubt; inactive = no such curve, though single readings can be large; an effect the other way counts as inactive or inconclusive.

How the values were obtained:
[1] = Quantitative High-Throughput drug screen in 47 multiple myeloma cell lines against the NCATS MIPE library collection: KMM1_JCRB cell viability assay (AID 1918960); also: nearly all actives have a fitted effect of over 30% in size; also: potency is read from the fitted curve at half-maximal effect
Method in brief: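 Cell viability inhibition in this qHTS is measured via ATP content (CellTiter-Glo) after 48 h drug exposure at 37 °C. Wells hold 500 cells; DMSO-treated wells define 100% and medium-only wells 0%.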

[2] = Quantitative High-Throughput drug screen in 47 multiple myeloma cell lines against the NCATS MIPE library collection: JIM3_ECACC cell viability assay (AID 1918963; also: nearly all actives have a fitted effect of over 35% in size; also: potency is read from the fitted curve at half-maximal effect)
Method in brief: (§1)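 Myeloma cells (500 per well) were exposed to MIPE 4.0 compounds by pin transfer and incubated 48 hours at 37C, 5% CO2. Viability was read as ATP by CellTiter-Glo luminescence, normalised to DMSO (100%) and media-only (0%) wells.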

[3] = Quantitative High-Throughput drug screen in 47 multiple myeloma cell lines against the NCATS MIPE library collection: INA6_PLB cell viability assay (AID 1918965; also: nearly all actives have a fitted effect of over 55% in size; also: potency is read from the fitted curve at half-maximal effect)
Method in brief: (§2)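 CellTiter-Glo ATP luminescence gave viability after 48 h compound treatment at 37C of 500 multiple myeloma cells per well. Normalisation used DMSO-only wells as 100% and media-only wells as 0% viability; primary qHTS of approved and investigational drugs.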

[4] = Quantitative High-Throughput drug screen in 47 multiple myeloma cell lines against the NCATS MIPE library collection: H1112_PLB cell viability assay (AID 1918967; also: nearly all actives have a fitted effect of over 30% in size; also: potency is read from the fitted curve at half-maximal effect)
Method in brief: (§3)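 Relative luminescence from CellTiter-Glo served as the viability signal, referenced to DMSO-treated (100%) and cell-free medium (0%) controls. Treatment lasted 48 hours at 37C with 500 cells per well.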

[5] = Quantitative High-Throughput drug screen in 47 multiple myeloma cell lines against the NCATS MIPE library collection: Karpas25_ECACC cell viability assay (AID 1918968; also: nearly all actives have a fitted effect of over 35% in size; also: potency is read from the fitted curve at half-maximal effect)
Method in brief: as §3

[6] = Quantitative High-Throughput drug screen in 47 multiple myeloma cell lines against the NCATS MIPE library collection: JIM1_ECACC cell viability assay (AID 1918964)
Method in brief: as §3

[7] = Quantitative High-Throughput drug screen in 47 multiple myeloma cell lines against the NCATS MIPE library collection: JJN3_DSMZ cell viability assay (AID 1918966; also: nearly all actives have a fitted effect of over 50% in size; also: potency is read from the fitted curve at half-maximal effect)
Method in brief: as §3

[8] = Quantitative High-Throughput drug screen in 47 multiple myeloma cell lines against the NCATS MIPE library collection: KMS27_JCRB cell viability assay (AID 1918970); also: nearly all actives have a fitted effect of over 30% in size; also: potency is read from the fitted curve at half-maximal effect
Method in brief: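 Each line is seeded at 500 cells per well and treated with library compounds for 48 hours under 37 °C, 5% CO2. CellTiter-Glo is then added for 5 min at room temperature before median relative luminescence is recorded.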

[9] = Quantitative High-Throughput drug screen in 47 multiple myeloma cell lines against the NCATS MIPE library collection: Karpas417_ECACC cell viability assay (AID 1918961); settings: Karpas417 myeloma viability, CellTiter-Glo ATP luminescence, 48 h; viability (% of DMSO): at 45.8 µM (top of the series)
Method in brief: as §2

[10] = Quantitative High-Throughput drug screen in 47 multiple myeloma cell lines against the NCATS MIPE library collection: KHM11_PLB cell viability assay (AID 1918962); also: nearly all actives have a fitted effect of over 35% in size
Method in brief: as §1

CO[C@H]1C(=O)[C@]2(C)[C@@H](OC)C[C@H]3OC[C@@]3(OC(C)=O)[C@H]2[C@H](OC(=O)c2ccccc2)[C@]2(O)C[C@H](OC(=O)[C@H](O)[C@@H](NC(=O)OC(C)(C)C)c3ccccc3)C(C)=C1C2(C)C
Potency [1]: inactive | Potency [2]: inactive | Potency [3]: inactive | Potency [4]: inactive | Potency [5]: inactive

O=c1c(-c2ccc(O)cc2)coc2cc(O[C@@H]3O[C@H](CO)[C@H](O)[C@H](O)[C@H]3O)ccc12
Potency [1]: inactive | Potency [6]: inactive | Potency [7]: inactive | Potency [4]: inactive

CC(C)(C)Cn1c(N)nc2ccc(-c3[nH]c(C(C)(C)C)nc3-c3ccc(F)cc3)nc21
Potency [1]: inactive | Potency [6]: inactive | Potency [7]: 20.9 µM (active) | Potency [4]: 20.9 µM (active) | Potency [8]: inactive

Nc1ncnc2c1ncn2[C@@H]1O[C@H](CO)C[C@@H]1O
Potency [1]: inactive | Potency [2]: inactive | Potency [3]: inactive | Potency [5]: inactive | Potency [8]: inactive

O=C(Nc1cc(Cl)cc2c1[nH]c1cnccc12)c1cccnc1
Potency [1]: 6.62 µM (active) | Potency [2]: inactive | Potency [3]: 16.6 µM (active) | Potency [8]: inactive

C[C@@H]1CCN(C(=O)CC#N)C[C@H]1N(C)c1ncnc2[nH]ccc12
Potency [1]: inactive | Potency [2]: inactive | Potency [4]: inactive | Potency [5]: inactive

COC1CCC(N(C(=O)C2CCC(C)CC2)c2cc(C3=CCCCC3)sc2C(=O)O)CC1 (stereo not drawn)
Potency [1]: inactive | Potency [6]: inactive | Potency [3]: 23.5 µM (active) | Potency [8]: inactive

CC(C)(C(=O)NCC(F)(F)C(F)(F)F)C(=O)N[C@@H]1C(=O)Nc2ccccc2-c2ccccc21
Potency [1]: 18.7 µM (active) | Potency [3]: 18.7 µM (active) | Potency [4]: 16.6 µM (active) | Potency [8]: 1.32 µM (active)

NC1CCC(Nc2nc(Nc3ccc(C(=O)N4CCCCC4)cc3)c3ncn(-c4cccc(F)c4)c3n2)CC1 (stereo not drawn)
Potency [1]: inactive | Potency [2]: inactive | Potency [5]: inactive

CC[C@]1(O)C[C@@H]2CN(CCc3c([nH]c4ccccc34)[C@@](C(=O)OC)(c3cc4c(cc3OC)N(C=O)[C@@H]3C45CCN4CC=C[C@](CC)([C@H]45)[C@@H](OC(C)=O)[C@]3(O)C(=O)OC)C2)C1 (stereo partly drawn)
Potency [1]: inactive | Potency [6]: inactive | Potency [7]: 20.9 µM (active) | Potency [8]: inactive

O=C(CCc1ccc(O)cc1)c1c(O)cc(O)cc1O[C@@H]1O[C@H](CO)[C@H](O)[C@H](O)[C@H]1O
Potency [1]: inactive | Potency [2]: inactive | Potency [8]: inactive

Cc1ccccc1C(C(=O)NC1CCCCC1)N(C(=O)Cn1ccnc1C)c1cccc(F)c1 (stereo not drawn)
Potency [1]: inactive | Potency [2]: inactive | Potency [3]: inactive | Potency [8]: inactive

CCOC(=O)O[C@]1(C(=O)OCCl)CC[C@@H]2[C@H]3CCC4=CC(=O)C=C[C@]4(C)[C@@H]3[C@@H](O)C[C@@]21C
viability (% of DMSO) [9]: 78.2% (active) | Potency [10]: inactive | Potency [2]: inactive | Potency [3]: inactive | Potency [4]: inactive | Potency [8]: inactive

CC[C@H]1OC(=O)[C@H](C)[C@@H](O[C@H]2C[C@@](C)(OC)[C@@H](O)[C@H](C)O2)[C@H](C)[C@@H](O[C@@H]2O[C@H](C)C[C@H](N(C)C)[C@@H]2O)[C@](C)(O)C[C@@H](C)CN(C)[C@H](C)[C@@H](O)[C@]1(C)O
Potency [1]: inactive | Potency [2]: inactive | Potency [5]: inactive

CC(C)C(C)C=CC(C)C1CCC2C3=CC=C4CC(O)CCC4(C)C3CCC21C (stereo not drawn)
Potency [1]: inactive | Potency [2]: inactive | Potency [4]: inactive | Potency [5]: inactive

CC1(C)CCC(CN2CCN(c3ccc(C(=O)NS(=O)(=O)c4ccc(NCC5CCOCC5)c([N+](=O)[O-])c4)c(Oc4cnc5[nH]ccc5c4)c3)CC2)=C(c2ccc(Cl)cc2)C1
Potency [1]: 8.33 µM (active) | Potency [2]: inactive | Potency [7]: 20.9 µM (active)

Clc1ccc(COC(Cn2ccnc2)c2ccc(Cl)cc2Cl)cc1 (stereo not drawn)
Potency [1]: 20.9 µM (active) | Potency [3]: 20.9 µM (active)

O=c1cc(-c2ccccc2)oc2cc(O)c(O)c(O)c12
Potency [1]: inactive | Potency [4]: 20.9 µM (active) | Potency [5]: 20.9 µM (active)

CNC(=O)c1ccccc1Sc1ccc2c(C=Cc3ccccn3)n[nH]c2c1
Potency [1]: 3.32 µM (active) | Potency [3]: 18.7 µM (active) | Potency [4]: 0.296 µM (active) | Potency [5]: 16.6 µM (active)

C[C@H](NC(=O)c1sccc1OCc1ccc(Cl)cc1)c1ccccc1
Potency [1]: inactive | Potency [3]: 26.4 µM (active) | Potency [5]: 16.6 µM (active) | Potency [8]: inactive

COc1ccc2cc(-c3nc(-c4ccc(S(C)=O)cc4)[nH]c3-c3ccncc3)ccc2c1 (stereo not drawn)
Potency [1]: 23.5 µM (active) | Potency [2]: 23.5 µM (active) | Potency [3]: 14.8 µM (active) | Potency [5]: 26.4 µM (active)

O=C(NOCC(O)CO)c1cc(Br)c(F)c(F)c1Nc1ccc(I)cc1F (stereo not drawn)
Potency [1]: inactive | Potency [4]: 0.118 µM (active)

Cc1cc(OCCCc2c(C(=O)O)n(Cc3cccnc3)c3c(-c4c(COc5ccc(N6CCN([S+](C)(=O)[O-])CC6)cc5)nn(C)c4C)cccc23)cc(C)c1Cl
Potency [1]: 9.35 µM (active) | Potency [3]: 18.7 µM (active) | Potency [7]: 26.4 µM (active) | Potency [8]: inactive
